Rows were chosen to be rich in hits. Some 8% of all compounds tested hit in one or more screens of this group.
SW480 rereplic: DNA re-replication induction in SW480 cells; SW480 DNA re-replication, Hoechst DNA content imaging, 48 h; Potency, µM (doses to about 46.1 µM), without a hit: at the top dose re-replication activation, actives largely listed as activators; 340,000 tested, 1.8% active; AID 624297; further: % of control where 0% means no effect; nearly all actives have a fitted effect of over 55% in size
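Per well, 250 cells were exposed to pinned compound for 48 hr. Nuclear DNA was visualised with Hoechst (40 min, 37 C) and total object intensity recorded by fluorescence scanning.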
HT1080 IDH1KD tx: HT-1080 IDH1 knockdown cell toxicity (counter line). HT-1080 IDH1 knockdown viability, ATP luminescence, 48 h. Potency, µM (titrated, usually from 46.1 µM), for inactives: at the highest dose activity, negative = toxicity, hits mostly cytotoxic. 360,000 tested, 2% active;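 further: 0% = DMSO wells and -100% = cell-free medium wells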
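% activity derives from luminescence (CellTiter-Glo), normalised to DMSO and no-cell wells. HT-1080-IDH1KD cells, 750/well, had 48 h compound exposure at 37 °C.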
KB-V1 cytotox: kills drug-selected multidrug resistant KB-V1 cells; KB-V1 MDR cells viability, CellTiter-Glo, 72 h; Potency, µM (titrated, usually from 46.1 µM), actives largely listed as cytotoxic; 400,000 tested, 3.4% active; further: on the % scale 0 is the no-effect control and ±100 the full control effect; nearly all actives have a fitted effect of over 60% in size
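Potencies derive from concentration-effect curves fitted to normalized luminescence (CellTiter-Glo) of KB-V1 cells treated for 72 h at 37 degrees C in phenol-red-free DMEM containing 10% FBS.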
HT1080NT lethal: kills 2HG-producing HT-1080-NT fibrosarcoma cells; 360,000 tested, 1.6% active; AID 686970; HT-1080-NT fibrosarcoma viability, CellTiter-Glo ATP luminescence, 48 h; Potency, µM (highest dose often 46.1 µM), without a hit: at the highest dose activity, negative = less viability, usual class: cytotoxic;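 further: NT is the 2HG producing partner of a matched IDH1 knockdown line; 0% = DMSO-treated cells and -100% = media-only wells without cells; nearly all actives have a fitted effect of over 55% in size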
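HT-1080-NT fibrosarcoma cells (2HG-overproducing), 750 cells/well in RPMI with 5% FBS, dosed after 2 h and incubated 48 h at 37C. CellTiter-Glo luminescence normalized to DMSO and no-cell wells; concentration-response curves fitted and classed.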
MCF10A rereplic: induces DNA re-replication in MCF 10a normal breast cells | MCF 10A DNA re-replication, Hoechst nuclear intensity, 48 h | AID 624296 | Potency, µM (highest dose often 46.1 µM), inactives show at the top dose activity, positive = re-replication, actives largely listed as activators | 350,000 tested, 2.9% active; further: % of control where 0% means no effect; nearly all actives have a fitted effect of over 50% in size
KB-3-1 cytotox: KB-3-1 parental cell cytotoxicity; KB-3-1 viability, CellTiter-Glo ATP luminescence, 72 h; 400,000 tested, 1.4% active; Potency, µM (top dose mostly 46.1 µM), usual class: cytotoxic; AID 1347075; further: on the % scale 0 is the no-effect control and ±100 the full control effect; nearly all actives have a fitted effect of over 60% in size
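KB-3-1 parental drug-naive adenocarcinoma cells in DMEM/10% FBS, incubated 72 h at 37 C with pin-transferred compounds across a concentration series. Viability by CellTiter-Glo luminescence; concentration-response curves fitted after normalization.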
Active calls of the source: *; i = inactive; ? = inconclusive; . = not tested or not shown; [ ] = dose if it differs, or a comment. The call rests on the fitted dose curve; in most records, active means well fitted curve in the direction sought with a large enough effect; inconclusive means small, poorly fitted or top-dose-only effect, or another doubt; inactive means no such curve, though single readings can be large; an effect the other way counts as inactive or inconclusive. Potency means the concentration at half of the fitted maximal effect.

SMILES | SW480 rereplic | HT1080 IDH1KD tx | KB-V1 cytotox | HT1080NT lethal | MCF10A rereplic | KB-3-1 cytotox
ClCCN(CCCl)c1ccc(-n2cnc3c(Cl)ncnc32)cc1 | 8.2µM* | 23µM* | i | ? | 2.9µM* | ?
C[C@@H]1CN([C@H](C)CO)C(=O)CCCn2nncc2CO[C@H]1CN(C)C(=O)Oc1ccccc1 | . | -7% | i | 13% | . | i
Fc1ccc(C(OCCN2CCN(CCCc3ccccc3)CC2)c2ccc(F)cc2)cc1 | ? | . | 16µM* | . | 21µM* | ?
C=CCn1c(O)c(C(CC)=Nc2ccc(N(CC)CC)cc2)c(=O)[nH]c1=O | -4% | -2% | 15µM* | 2% | -1% | 23µM*
CS(=O)(=O)c1ccc(C2=C(CNC(=O)c3cccnc3)[C@H]3CC[C@@H](C2)N3Cc2ccco2)cc1 | . | 11% | i | 13% | . | i
NC(N)=N/N=C/c1cn(-c2ccccc2)nc1-c1cccs1 | -19% | -13% | ? | -29% | 7.3µM* | i
C=C(Cl)CSC(=S)N(CC)CC | -1% | ? | ? | ? | -3% | i
CN1C(=O)N(C)C(=O)C2(Cc3cc([N+](=O)[O-])ccc3N(C)C2c2ccccc2)C1=O (centres undefined) | -1% | -1% | i | -5% | -7% | i
Cc1ccc(-c2cc(-c3ccc(C)cc3)[n+](C)o2)cc1 | -697% | ? | i | -18% | -48% | 2.9µM*
CC(=O)OC1CC(OC2C(O)CC(OC3C(O)CC(OC4CCC5(C)C(CCC6C5CCC5(C)C(C7=CC(=O)OC7)C(O)CC65O)C4)OC3C)OC2C)OC(C)C1OC1OC(CO)C(O)C(O)C1O (centres undefined) | 1.2µM* | 1.3µM* | ? | 0.65µM* | ? | 1.2µM*
Cc1ccc(OCC(=O)N2CCN(Cc3ccc4c(c3)OCO4)CC2)cc1 | -2% | -15% | i | 2% | 3% | i
O=c1[nH]c2ccccc2n1C1CCN(Cc2ccc(-c3nc4ccccc4nc3-c3ccccc3)cc2)CC1 | . | ? | 23µM* | ? | . | ?
O=C1NC(=O)C(=Cc2ccccc2OCCOc2ccc([N+](=O)[O-])cc2)C(=O)N1 | ? | 18µM* | i | ? | 18µM* | i
FC(F)(F)c1ccc(-c2ccc3c(c2)CNCc2cnnn2-3)cc1 | . | ? | i | ? | . | i
CCCCOCCCn1c(N)c(C(=O)OCCOC)c2nc3ccccc3nc21 | ? | 6% | i | 2% | 0% | i
CCCCn1c(O)c(C(C)=NCCc2ccccc2)c(=O)[nH]c1=O | -6%[9.22 µM] | -4% | ? | 2% | -11% | i
CN1Cc2cnnn2-c2ccccc2C1C#N (centres undefined) | ? | ? | i | -11% | ? | ?
O=C(NN=Cc1ccc(N(CCCl)CCCl)cc1Cl)c1cccnc1 | ? | -16% | i | -11% | 18% | i
COc1cccc(N2CCN(Cc3ccc(Cl)cc3)CC2)c1 | -1% | -8% | 16µM* | 6% | 2% | i
c1ccc(CCCN2CCN(CCOC(c3ccccc3)c3ccccc3)CC2)cc1 | ? | 23µM* | 10µM* | 23µM* | 5.2µM* | ?
O=C(c1ccc2c(c1)OCO2)N1CCC2(CC1)OCCO2 | -11% | 12% | i | 4% | -1% | i
CCN(CCNc1ccc([N+](=O)[O-])c2cccnc12)S(=O)(=O)c1ccccc1 | -9% | 9% | i | 5% | 10% | i
Nc1c(C(=O)Nc2ccc(Cl)cc2)sc2nc3c(cc12)N1CCC3CC1 | . | . | 7.3µM* | . | . | i
N[C@@H](Cc1ccc(N(CCCl)CCCl)cc1)C(=O)O | ? | ? | i | 0% | ? | i
N#Cc1cc2c(nc1SCC(=O)Nc1cc(Cl)ccc1Cl)C1CCN2CC1 | ? | ? | 4.1µM* | ? | 0.58µM* | ?
SMILES | SW480 rereplic | HT1080 IDH1KD tx | KB-V1 cytotox | HT1080NT lethal | MCF10A rereplic | KB-3-1 cytotox
CCOCCCNC(=O)C1c2cc(OC)c(OC)cc2C(=O)N2CCCCC12 (centres undefined) | 0% | 7% | i | 14% | 1% | i
Cc1oc2cc3oc(=O)c(CCC(=O)N4CCCCC4)c(C)c3cc2c1C | . | . | i | . | . | i
CC(C)n1c(/C=C/[C@@H](O)C[C@@H](O)CC(=O)O)c(-c2ccc(F)cc2)c2ccccc21 | 3% | 1.5µM* | 18µM* | 1.5µM* | 6% | 15µM*
O=c1[nH]c(=S)[nH]c(O)c1N=Nc1cc2c(cc1[N+](=O)[O-])OCO2 | ? | -8% | i | 1% | -37% | i
NC(=S)c1cn(C2OC(CO)C(O)C2O)c2ncnc(N)c12 (centres undefined) | -6% | 1.3µM* | i | ? | ? | ?
N#Cc1cc2c(nc1SCC(=O)Nc1ccc(Cl)cc1)C1CCN2CC1 | ? | ? | 2.9µM* | ? | 187% | ?
Cc1ccccc1C1=NCC(=O)N(CC(=O)NCc2ccco2)c2sc3c(c21)CCCC3 | -2% | -19% | 18µM* | 0% | ? | i
COc1ccc(CN2Cc3cnnn3-c3ccccc3C2c2ccccc2)cc1 (centres undefined) | ? | ? | ? | ? | 16µM* | ?
O=C(COc1ccccc1)N1CCN(C/C=C/c2ccccc2)CC1 | 14% | 1% | 16µM* | 3% | 2% | i
Cc1ccc(CN2CC3CC(C2)c2cccc(=O)n2C3)cc1 (centres undefined) | 0% | ? | ? | ? | -1% | i
COc1ccc(C)cc1NC(=O)c1cccn(Cc2cccc([N+](=O)[O-])c2)c1=O | . | . | i | . | . | i
COc1ccc(CN2CCN(C(=O)COc3cccc(C)c3)CC2)c(OC)c1 | ? | -18% | 2.3µM* | 4% | 19% | i
C=CCn1c(O)c(C(CC)=Nc2ccc(NC(C)=O)cc2)c(=O)[nH]c1=O | -11% | 13% | i | 1% | -1% | i

From PubChem BioAssay
